FMDV inh: High Throughput Screening for Foot and Mouth Disease Virus Antivirals. FMDV antiviral cell-based qHTS. 410,000 tested, 1.2% active. Potency, µM (titrated, usually from 57.9 µM), actives largely listed as inhibitors; calls by dose curve; tested in HEK293T cells; further: read-out not given here; nearly all actives have a fitted effect of over 45% in size
HCMV inh: qHTS Assay for inhibitors of the human cytomegalovirus (HCMV); HFF cells, HCMV-luciferase reporter, 72 h; active compounds read low; activity change, negative = inhibition, % at 57.5 µM; 410,000 tested, 4.5% active; AID 1259415, 2018; in the data active means activity change below about -60%; inconclusive means no clear call, values can overlap the other calls; inactive means above about -39%
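HFF cells seeded 16 h at 37C, treated with compounds, infected with luciferase-reporter HCMV at MOI 1 PFU/cell; luciferase read at 72 h post infection, normalized to buffer-only and Salinomycin controls.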
VACV mCherry inh: qHTS for Stage-Specific Inhibitors of Vaccinia Orthopoxvirus: mCherry Reporter Primary qHTS; AID 720579, 2013; Vaccinia virus mCherry reporter infection, fluorescence; Potency, µM (series often up to 36.5 µM), most hits filed as inhibitors; 310,000 tested, 0.63% active; calls by dose curve; tested in A549 cells; further: nearly all actives have a fitted effect of over 35% in size
VACV Venus inh: qHTS for Stage-Specific Inhibitors of Vaccinia Orthopoxvirus: Venus Reporter Primary qHTS; Vaccinia virus Venus reporter expression, fluorescence; Potency, µM (highest dose often 36.5 µM), usual class: inhibitors; 330,000 tested, 0.46% active; calls by dose curve; tested in A549 cells; further: nearly all actives have a fitted effect of over 30% in size
HCV inh: qHTS Assay for Inhibitors of Hepatitis C Virus (HCV) | Huh7.5.1 HCVcc-Cre infection, luciferase reporter, 44 h | Potency, µM (titrated, usually from 41.8 µM), hits mostly inhibitors | 340,000 tested, 3.4% active | AID 651820, 2012; active means well fitted inhibition curve with a large enough effect; inconclusive means small, poorly fitted or top-dose-only effect, or another doubt; inactive means no such curve, though single readings can be large or run the other way
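Compounds are dispensed onto cells plated 4 h earlier at 1,000 per well, with HCVcc-Cre virus (about 0.5 moi) added next. Following 44 h of culture, luminescent signal is measured for 15 sec after 15 min with substrate at room temperature.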
Of the large screens only hits and unclear results are named; the others gave an inactive call; ! = not active in a repeat. Sampled rows, rich in hits. Any-hit rate of the full collection: about 7.3%.

CCCCNC(=O)[C@@H]1CC=C[C@@H]2CCN(C3CCCCC3)C(=O)[C@@H]21	none (no result: FMDV inh, HCMV inh, HCV inh)
CC12CN3CC(C)(CN(C1)C3c1ccc([N+](=O)[O-])o1)C2=O (centres undefined)	none (no result: VACV mCherry inh, VACV Venus inh)
Cc1ccc(NC(=O)c2cccc(-n3cnnn3)c2)cc1Cl	none (no result: VACV mCherry inh, VACV Venus inh)
CC(=O)Nc1ccc(C(=O)Nc2ccc3c(c2)N(C2CCCC2)C(=O)c2ccccc2S3)cc1	FMDV inh inconclusive, HCMV inh -83 (no result: HCV inh)
Cc1ccccc1-c1nc2ccccc2c(=O)n1C	none
C#CCOCCOCCOCCNc1nc(N2CCN(C(=O)[C@H](CC(N)=O)n3cc([C@@H](N)C(C)C)nn3)CC2)nc(N2CCN(C(=O)[C@H](CC(N)=O)n3cc([C@@H](N)C(C)C)nn3)CC2)n1	none
Cc1ccc(S(=O)(=O)CCC(=O)N(CCCN2CCOCC2)c2nc3ccccc3s2)cc1	VACV mCherry inh 14µM, VACV Venus inh inconclusive
COc1ccc(CCNC(=O)C(=O)NCC2OCCCN2S(=O)(=O)c2cc(C)ccc2C)cc1 (centres undefined)	FMDV inh inconclusive, HCMV inh -67.2, HCV inh inconclusive
Cc1ccccc1-c1nc2c(=O)n(C)c(=O)nc-2n(C)n1	VACV mCherry inh 2.8µM, VACV Venus inh 0.89µM (no result: FMDV inh, HCMV inh, HCV inh)
O=C(NNC(=O)c1cccc(O)c1)Nc1ccc([N+](=O)[O-])cc1	HCMV inh -96.5, VACV mCherry inh inconclusive
CC(C)c1ccccc1OCC(=O)NCC(c1cccs1)N1CCOCC1 (centres undefined)	FMDV inh 32µM, VACV Venus inh inconclusive, HCV inh inconclusive (no result: VACV mCherry inh)
Cn1nc(C(C)(C)C)c([N+](=O)[O-])c1C(=O)Nc1ccc(Br)cc1	FMDV inh inconclusive, HCV inh 12.6µM (no result: VACV mCherry inh, VACV Venus inh)
O=C(NC1=C(NC2CCS(=O)(=O)C2)C(=O)c2ccccc2C1=O)c1ccccc1 (centres undefined)	FMDV inh inconclusive, HCMV inh -99.5, HCV inh inconclusive (no result: VACV mCherry inh, VACV Venus inh)
COc1ccc(N(C(=O)/C=C/C(=O)Nc2cc(C)on2)C(C(=O)NC2CCCC2)c2ccccc2C)cc1 (centres undefined)	HCMV inh -63.6, VACV mCherry inh inconclusive, VACV Venus inh inconclusive, HCV inh inconclusive
CN(C)C(=O)c1ccc(NC(=O)CN2C(=O)NC3(CCCc4ccccc43)C2=O)cc1 (centres undefined)	none
O=C(NC1CCCCC1)C(c1cccnc1)N(C(=O)CCl)c1cccc(Cl)c1 (centres undefined)	FMDV inh 7.94µM, HCMV inh -103.9, VACV mCherry inh inconclusive, VACV Venus inh inconclusive, HCV inh 0.891µM
c1ccc2nc(-c3ccc(N4CCOCC4)cc3)ccc2c1	HCV inh inconclusive (no result: VACV mCherry inh, VACV Venus inh)
C/C(=N\NC(=O)c1ccc(CN2CCOCC2)cc1)c1ccc([N+](=O)[O-])cc1	FMDV inh inconclusive, HCMV inh inconclusive, HCV inh 11.2µM
COc1ccc(CCNC(=O)c2csc3c2CCCC3)cc1OC	none
COc1ccccc1NC(=O)Nc1nc(CC(=O)NCc2ccccn2)cs1	HCV inh inconclusive
CC(=O)Nc1ccc(S(=O)(=O)Nc2nc3ccc(C)cc3s2)cc1	none (no result: VACV mCherry inh, VACV Venus inh)
COc1ccc2c(-c3ccccc3)cc(SC(C)C(N)=O)nc2c1 (centres undefined)	HCMV inh inconclusive, HCV inh 11µM
CCCc1ccc(-c2cc(C(=O)N/N=C/c3ccc([N+](=O)[O-])o3)c3ccccc3n2)cc1	FMDV inh inconclusive, HCMV inh inconclusive, VACV mCherry inh inconclusive, VACV Venus inh inconclusive, HCV inh 10µM
Cn1cc(CN2CCOc3ccc(C(O)C4CCCCC4)cc3C2)cn1 (centres undefined)	none (no result: HCMV inh, HCV inh)
CCOC(=O)c1c(NC(=O)Cc2cccs2)sc(C)c1C	HCV inh 35µM (no result: FMDV inh)
COc1ccc(O)c(/C=N/NC(=S)Nc2cccnc2)c1	VACV mCherry inh 11µM, VACV Venus inh inconclusive, HCV inh inconclusive
COc1cc(CNc2ccc3[nH]c(=O)[nH]c3c2)ccc1OCc1ccc(C)cc1	VACV mCherry inh inconclusive, VACV Venus inh inconclusive, HCV inh inconclusive
Cc1ccc2c(c1)nnn2C1CCN(S(=O)(=O)c2ccc(C(=O)N3C(C)CCCC3C)cc2)CC1 (centres undefined)	FMDV inh inconclusive, HCMV inh -73, HCV inh 6.3µM
O=c1ccc2cc3ccoc3c(O)c2o1	HCV inh 1µM
CSc1ccc(CN2CCN(C(=O)c3ccc([N+](=O)[O-])cc3)CC2)cc1	FMDV inh inconclusive, HCMV inh -74.9, HCV inh inconclusive
Cc1ccc(C(=O)Nc2ccccc2SCC2CSc3nc4ccccc4c(=O)n32)cc1 (centres undefined)	HCMV inh -85 (no result: VACV mCherry inh)
O=C(O)CCN1C(=O)/C(=C\c2cccc(Oc3ccccc3)c2)SC1=S	HCMV inh inconclusive
O=C1CC(CC(=O)N2CC3CCCC2C3)(c2cccc(F)c2)C(=O)N1Cc1cccnc1 (centres undefined)	none (no result: HCMV inh, HCV inh)
CC(C)c1ccc(NC(=O)C2CCCN(S(=O)(=O)c3ccc4c(c3)C(C)(C)C(=O)N4C)C2)cc1 (centres undefined)	FMDV inh inconclusive, HCMV inh inconclusive, HCV inh 13µM
N#CCCN(C(=O)COC(=O)COc1ccccc1Cc1ccccc1)c1ccccc1	none (no result: VACV mCherry inh, VACV Venus inh)
O=C1CSc2ccc(C(=O)Nc3cccc(S(=O)(=O)Nc4ccc(Br)cc4)c3)cc2N1	HCMV inh -90.9, HCV inh 10µM (no result: VACV mCherry inh, VACV Venus inh)
CC(=O)c1ccc(OCC(O)CN2CCN(S(=O)(=O)c3c(C)c(C)cc(C)c3C)CC2)cc1 (centres undefined)	HCMV inh -72, HCV inh 13µM
Cc1ccc2c(c1)nnn2C1CCN(S(C)(=O)=O)CC1	none
O=C(/C=C/c1ccc(F)cc1)c1ccccc1Br	FMDV inh 22.4µM, HCMV inh -81.6, VACV mCherry inh inconclusive, VACV Venus inh 28.2µM, HCV inh inconclusive
CCc1cc2c(C)cc(C)cc2nc1SCC(=O)Nc1cc(C)on1	HCV inh inconclusive
CCCCN1C(=O)C(CC(=O)NC2CCCC2)CC(C(=O)N2CCOCC2)=C1C (centres undefined)	FMDV inh 39.8µM (no result: HCV inh)
O=C1CN(c2nc(-c3cccs3)nc3sc4c(c23)CCCC4)CCN1	VACV Venus inh inconclusive, HCV inh 5.6µM
COc1cccc(NC(=O)C(C)Sc2nnc(C3CC3)n2C2CC2)c1 (centres undefined)	none (no result: VACV mCherry inh, VACV Venus inh)
CS(=O)(=O)c1ccc2nc(NC(=O)CN3CCN(Cc4ccccc4)CC3)sc2c1	none (no result: VACV mCherry inh, VACV Venus inh)
C[C@@H]1CN([C@@H](C)CO)C(=O)Cc2cc(NC(=O)Nc3ccc(F)cc3)ccc2O[C@@H]1CN(C)Cc1ccc(Cl)c(Cl)c1	FMDV inh inconclusive, VACV mCherry inh inconclusive, VACV Venus inh 11µM, HCV inh inconclusive
CCSc1nc2ccccc2n1C(=O)/C=C/c1ccc(OC)c(OC)c1	FMDV inh 20µM, HCMV inh -100, VACV mCherry inh 28µM, VACV Venus inh inconclusive, HCV inh inconclusive
O=C(O)c1cc(N2N=C(C(F)(F)F)/C(=C/C=C/c3ccco3)C2=O)ccc1Cl	FMDV inh 28.2µM, HCMV inh -90.4
CC(C)CC1NC(=O)N(CC(=O)N2CCN(S(=O)(=O)c3ccc4ccccc4c3)CC2)C1=O (centres undefined)	VACV Venus inh inconclusive (no result: VACV mCherry inh)
Cc1ccn2cc(-c3ccc(O)c(O)c3)nc2c1	none
Cc1cc(OCCN2CCN(S(=O)(=O)c3ccccc3F)CC2)ccc1C(C)C	none (no result: VACV mCherry inh, VACV Venus inh)
CCCCCCN(C(=O)CCCCCN1C(=O)NC(c2cccc([N+](=O)[O-])c2)C(C(=O)OCc2ccccc2)=C1C)C(C(=O)NCCCC)c1ccc(OCC(=O)OC)c(C(=O)OC)c1 (centres undefined)	HCMV inh -73.9 (no result: FMDV inh, VACV mCherry inh, VACV Venus inh, HCV inh)
